# PubChem BioAssay AID540356 (Broad Institute, 2011)
# The campaign covered roughly 2,500 compounds. About 360 (14%) were called active.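 How the source made its calls: active means signal-lowering compounds whose fitted half-maximal concentration AC50 is no higher than ten times their top tested concentration; inconclusive means flat curve with 30 to 70% inhibition, or poor fit; inactive means flat within 30%, signal increase, or AC50 above limit.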 Not all results are given here.
# Test: non-specific inhibitors of H2O2 luminol chemiluminescence – biochemical, luminescence, no ALR or DTT, cherry-pick, artefact control for ALR inhibitor project, dose response (AID 540356)
# Details: HRP/H2O2 luminol luminescence counterscreen; series mostly up to 10 µM
row,SMILES,AC50
1,CCNc1ccc(P(=S)(N(C)C)N(C)C)cc1,inactive
2,NCCc1ccc(O)c(O)c1,6.13 µM (active)
3,CNCCc1ccc(O)c(O)c1,inactive
4,CN=C(SCc1ccccc1)c1c(O)n(C)c(=O)n(C)c1=O,inactive
5,CCc1ccc(N2C(=O)NC(=O)/C(=C\C=C\c3ccco3)C2=O)cc1,inactive
6,CC(=O)Nc1ccccc1OP1(=O)COc2ccccc2OC1,inactive
7,N/C(=N\[N+](=O)[O-])N/N=C/c1ccc(O)cc1,inactive
8,O=C(O)C12C3CCCC1C32c1ccccc1 (stereo not given),inactive
9,Cc1ccc(/C=C2\C(=O)NC(=O)N(Cc3ccccc3Cl)C2=O)o1,inactive
10,C/C(CCc1c[nH]c2ccccc12)=N\O,inactive
11,CCCN1CCc2cccc3c2[C@H]1Cc1ccc(O)c(O)c1-3,9.91 µM (active)
12,Cc1ccc(/C=C2\C(=O)NC(=O)N(CCc3ccc(F)cc3)C2=O)s1,inactive
13,Cn1c(O)c(/C=N/Nc2ccccc2)c(=O)n(C)c1=O,1.32 µM (active)
14,C=CCN1C(=O)NC(=O)/C(=C\c2ccc(-c3ccccc3[N+](=O)[O-])o2)C1=O,inactive
15,CC1=NN(c2ccccc2)C(=O)C1/C=C1/C(=O)NC(=O)N(c2cc(C)cc(C)c2)C1=O (stereo not given),inactive
